# Reference: the supplement of paper PMC6992640
# ± gives the standard deviation of the averaged measurements.
# Assays:
# Assay in all cases: cell viability (% of vehicle); higher = less cytotoxic
# HCI01 [1] = cells of a triple-negative basal-like breast cancer xenograft; conditions: 1 µM; 72 h
# UCD52 [2] = cells of a triple-negative basal-like breast cancer xenograft; conditions: 1 µM; 72 h
# WHIM2 [3] = cells of a triple-negative basal-like breast cancer xenograft; conditions: 1 µM; 72 h
# WHIM30 [4] = cells of a triple-negative basal-like breast cancer xenograft; conditions: 1 µM; 72 h
# HCI01 [5] = conditions: 10 µM; 72 h
# HCI03 = cells of an ER-positive luminal breast cancer xenograft; conditions: 10 µM; 72 h
# HCI09 = cells of a triple-negative luminal androgen receptor type breast cancer xenograft; conditions: 10 µM; 72 h
# HCI11 = cells of an ER-positive luminal breast cancer xenograft; conditions: 10 µM; 72 h
# HCI13 = cells of an ER-positive luminal breast cancer xenograft; conditions: 10 µM; 72 h
# HCI16 = cells of a triple-negative basal-like breast cancer xenograft; conditions: 10 µM; 72 h
# UCD52 [6] = conditions: 10 µM; 72 h
# WHIM2 [7] = conditions: 10 µM; 72 h
# WHIM30 [8] = conditions: 10 µM; 72 h
SMILES,cell viability (HCI01 [1]),cell viability (UCD52 [2]),cell viability (WHIM2 [3]),cell viability (WHIM30 [4]),cell viability (HCI01 [5]),cell viability (HCI03),cell viability (HCI09),cell viability (HCI11),cell viability (HCI13),cell viability (HCI16),cell viability (UCD52 [6]),cell viability (WHIM2 [7]),cell viability (WHIM30 [8])
Cc1cc(C(C#N)c2ccc(Cl)cc2)c(Cl)cc1NC(=O)c1cc(I)cc(I)c1[O-].[Na+] (configuration not stated) [Closantel Sodium],93.1,90.9,106,88.2,34.4 ± 1.9,114,17.978 ± 0.0048,93.2,35.4 ± 2.9,96.3,68.1 ± 7.7,44.6 ± 10,52.7 ± 0.69
CNCC(=O)c1ccc(O)c(O)c1.Cl [Adrenalone HCl],–,–,–,–,111 ± 21,116,104 ± 15,107,88.5 ± 7.3,152,99.9 ± 5.5,87.8 ± 1.7,106 ± 7.2
C[N+](C)(C)CCCCCCCCCC[N+](C)(C)C.[Br-].[Br-] [Decamethonium Bromide],–,–,–,–,110 ± 4.6,120,100 ± 6.9,102,105 ± 1.9,105,78.9 ± 6.2,89.8 ± 8.7,101 ± 10
Cc1cccc(C(C)c2cnc[nH]2)c1C.Cl (configuration not stated) [Medetomidine HCl],–,–,–,–,108 ± 7.7,102,93.2 ± 21,103,100.9 ± 1,95.4,87.4 ± 2.9,89.3 ± 22,113 ± 5.8
CCCN1CC(CSC)CC2c3cccc4[nH]cc(c34)CC21.CS(=O)(=O)O (configuration not stated) [Pergolide mesylate],–,–,–,–,107.1 ± 0.5,92.4,106 ± 8.8,87.6,98.3 ± 5.6,124,76.5 ± 1.3,101 ± 14,110 ± 12
OC(c1ccccc1)(c1ccccc1)C1CCNCC1 [Azacyclonol],–,–,–,–,98.1 ± 19,137,84.5 ± 38,93.8,79 ± 10,110,95.8 ± 10,109 ± 34,113 ± 2.1
Cn1cc(C2=C(c3cn(C4CCN(Cc5ccccn5)CC4)c4ccccc34)C(=O)NC2=O)c2ccccc21,–,–,–,–,94 ± 30,95.8,72.7 ± 44,82.3,72.1 ± 9.6,99.5,49 ± 7.5,107 ± 18,119 ± 5.6
CC(NC(C)(C)C)C(=O)c1cccc(Cl)c1.Cl (configuration not stated) [Bupropion hydrochloride],–,–,–,–,101 ± 2.5,109,99.6 ± 20,85.6,103 ± 1.1,113,90.5 ± 14,104 ± 5.2,121 ± 10
CC(C)N(CCNC(=O)CN1CCCC1=O)C(C)C [Pramiracetam],–,–,–,–,85.1 ± 58,155,101 ± 9.4,110,120 ± 2.3,129,108 ± 2.9,119 ± 11,–
O=C1CCC2(O)C3Cc4ccc(O)c5c4C2(CCN3CC2CC2)C1O5 (configuration not stated) [Naltrexone],–,–,–,–,111 ± 8.9,121,97.4 ± 10,103,100.1 ± 0.98,93.4,94.5 ± 12,92.4 ± 14,130 ± 23
Cc1cc(C(C#N)c2ccc(Cl)cc2)c(Cl)cc1NC(=O)c1cc(I)cc(I)c1O (configuration not stated) [Closantel],88.8,91.3,105,82.7,29.4 ± 6.5,104,17.7 ± 1.8,85.7,37 ± 7.8,105,61.5 ± 2.6,37.6 ± 13,87.6 ± 4
C[N+]1(C)CCCC(OC(=O)C(O)(c2ccccc2)c2ccccc2)C1.[Br-] (configuration not stated) [Mepenzolate Bromide],–,–,–,–,109 ± 6.9,133,103 ± 5.9,108,133 ± 27,108,87.5 ± 8.5,98.1 ± 7.5,128 ± 2.7
Cl.NCCc1c[nH]c2ccc(O)cc12 [Serotonin HCl],–,–,–,–,103 ± 13,132,99.9 ± 4,94.8,57.8 ± 1.6,109,100 ± 9.6,137 ± 45,163 ± 26
CC(C)c1c(CN(C)C(C)Cc2ccccc2)n(C)n(-c2ccccc2)c1=O (configuration not stated) [Famprofazone],–,–,–,–,121 ± 24,129,79.2 ± 5.1,111,85.3 ± 14,121,87.7 ± 11,97.6 ± 16,124 ± 8.3
Cc1cccc(C)c1NC1=NCCCS1.Cl [Xylazine HCl],–,–,–,–,159 ± 36,120,110 ± 12,115,105 ± 6.4,124,92.3 ± 11,120 ± 7,127 ± 8
CN1c2ccccc2C(NCCCCCCC(=O)[O-])c2ccc(Cl)cc2S1(=O)=O.[Na+] (configuration not stated) [Tianeptine sodium],–,–,–,–,132 ± 22,134,95.1 ± 10,122,95.95 ± 0.8,120,122 ± 4.6,85.3 ± 8,142.2 ± 0.38
O=c1[nH]c2ccccc2n1C1CCN(CCCC(c2ccc(F)cc2)c2ccc(F)cc2)CC1 [Pimozide],–,–,–,–,103 ± 21,104,48.1 ± 31,70.4,69.39 ± 0.41,103,86.7 ± 16,103 ± 24,93.69 ± 0.39
Cl.O=C1CCC2(O)C3Cc4ccc(O)c5c4C2(CCN3CC2CC2)C1O5 (configuration not stated) [Naltrexone HCl],–,–,–,–,120 ± 20,143,108.5 ± 0.5,108,167 ± 2.8,151,80.3 ± 20,88.9 ± 6,92.9 ± 7.2
C[N+](C)(C)CC(=O)O.[Cl-] [Betaine hydrochloride],–,–,–,–,111 ± 4.8,123,95.3 ± 4.7,103,113 ± 11,122,82 ± 6.6,95.5 ± 6.1,107 ± 2.4

SMILES,cell viability (HCI01 [1]),cell viability (UCD52 [2]),cell viability (WHIM2 [3]),cell viability (WHIM30 [4]),cell viability (HCI01 [5]),cell viability (HCI03),cell viability (HCI09),cell viability (HCI11),cell viability (HCI13),cell viability (HCI16),cell viability (UCD52 [6]),cell viability (WHIM2 [7]),cell viability (WHIM30 [8])
CN(C)C1C(=O)C(C(N)=O)=C(O)C2(O)C(=O)C3=C(O)c4c(O)cccc4C(C)(O)C3C(O)C12.O.O (configuration not stated) [Oxytetracycline Dihydrate],–,–,–,–,81.3 ± 15,129,111 ± 22,83.1,123.2 ± 0.95,116,95.3 ± 1.7,72.2 ± 15,123.8 ± 0.32
CCCCCCCCCCCC[N+](C)(C)CCOc1ccccc1.[Br-] [Domiphen Bromide],88.5,80.4,81.7,57.1,34.9 ± 13,48.7,24.1 ± 1.5,50.1,41.3 ± 10,46.4,27.6 ± 1.8,44 ± 14,28.4 ± 4.7
CCCCCCCCCCCCCCCC[n+]1ccccc1.[Cl-] [Cetylpyridinium Chloride],92.7,67.6,63.4,52.8,32.9 ± 12,44.4,16.9 ± 3.2,53.1,25 ± 4.5,42.1,24.2 ± 1.9,36.7 ± 13,28.1 ± 0.9
CC12CC(=CO)C(=O)CC1CCC1C2CCC2(C)C1CCC2(C)O (configuration not stated) [Oxymetholone],–,–,–,–,114 ± 30,97.8,85 ± 38,86.7,54.8 ± 5.8,124,80.6 ± 3.8,90.9 ± 26,135 ± 1.9
O=c1cccc2n1C[C@@H]1CNC[C@H]2C1 [Cytisine],–,–,–,–,93.3 ± 12,112,97.8 ± 15,95,106 ± 14,128,90.9 ± 4.7,87.9 ± 19,81.4 ± 3.6
CN1C2CCC1CC(OC(=O)C(CO)c1ccccc1)C2.CN1C2CCC1CC(OC(=O)C(CO)c1ccccc1)C2.O.O=S(=O)(O)O (configuration not stated) [Atropine],–,–,–,–,104 ± 7.5,134,108 ± 16,114,95.4 ± 4.6,101,83.3 ± 5.5,91.6 ± 19,98.4 ± 7.8
Nc1nc(N)nc(NC2CC2)n1 [Cyromazine],–,–,–,–,111 ± 13,182,107 ± 1.9,97.8,109 ± 22,134,100 ± 2.3,105 ± 28,154 ± 13
O=C(O)c1nn(Cc2ccc(Cl)cc2Cl)c2ccccc12 [Lonidamine],–,–,–,–,88.9 ± 18,112,92.9 ± 6.3,82.9,85.1 ± 8.5,124,82.6 ± 1.7,80.2 ± 32,138.9 ± 1.1
C=C1CC2C(CCC3(C)C(=O)CCC23)C2(C)C=CC(=O)C=C12 (configuration not stated) [Exemestane],–,–,–,–,166 ± 17,103,101 ± 14,124,150 ± 6.5,124,159 ± 17,128 ± 28,151 ± 15
CCCCCCCCCCCCCCCC[N+](C)(C)C.[Br-] [Cetrimonium Bromide (CTAB)],87.8,75.6,74.2,49.2,44.3 ± 15,56.5,21.7 ± 7.3,72,26.9 ± 2,69.1,37.5 ± 1.9,42.4 ± 8.1,35.6 ± 1.7
Cc1cccc(Cc2cnc[nH]2)c1C.Cl [Detomidine HCl],–,–,–,–,118 ± 4,114,96.9 ± 30,97.2,79.4 ± 6.8,92,84.9 ± 4.3,85.5 ± 32,135 ± 3
CC(=O)O[C@@]12CO[C@@H]1C[C@@H](O)[C@@]1(C)C(=O)[C@@H](O)C3=C(C)[C@@H](O)C[C@@](O)([C@@H](OC(=O)c4ccccc4)[C@H]21)C3(C)C [10-DAB (10-Deacetylbaccatin)],–,–,–,–,138 ± 19,107,99.3 ± 2.1,108,97.8 ± 2.6,126,79.2 ± 2.9,84.7 ± 18,126 ± 7.2
CCC1(C)CC(=O)NC(=O)C1 [Bemegride],–,–,–,–,112 ± 13,96.5,91.7 ± 10,109,162 ± 13,108,85.8 ± 8.3,97.9 ± 6,97.2 ± 8.1
CC1CNCCc2ccc(Cl)cc21.Cl (configuration not stated) [Lorcaserin HCl],–,–,–,–,96.6 ± 5.8,110,100 ± 5.7,81.3,94.9 ± 12,106,90.3 ± 3.9,82.89 ± 0.73,111.3 ± 0.19
CN(C)C1C(=O)C(C(N)=O)=C(O)C2(O)C(=O)C3=C(O)c4c(O)cccc4C(C)(O)C3CC12.Cl (configuration not stated) [Tetracycline Hydrochloride],–,–,–,–,105 ± 10,108,89.46 ± 0.85,96.7,92.1 ± 4.3,87.5,77.3 ± 1.4,77.1 ± 20,116 ± 19
Cc1cccc(C(C)c2cnc[nH]2)c1C.Cl (configuration not stated) [Dexmedetomidine HCl],–,–,–,–,110 ± 1.2,103,91.2 ± 26,103,82.7 ± 11,89.9,86.7 ± 1.2,72.3 ± 17,112.3 ± 0.75
CN1C(=O)CCS(=O)(=O)C1c1ccc(Cl)cc1 (configuration not stated) [Chlormezanone],–,–,–,–,90 ± 11,118,92.3 ± 7.5,105,71.1 ± 7.2,122,104 ± 10,113 ± 12,172.2 ± 0.74
CC(C)CC(CN)CC(=O)O (configuration not stated) [Pregabalin],–,–,–,–,97.8 ± 10,104,90.8 ± 9,95.6,138 ± 18,70.8,78.2 ± 7.7,81.4 ± 9.4,111 ± 21
